Drawing on PubChem BioAssay (EPA / NIEHS), this text covers AC50 and outcome for 13 molecules.

Inconclusive results are not listed. Active and inactive are the calls of the source. Rule for the calls, unless noted: active = hit-call score of the fitted dose curve at least 0.9, where 1 is the maximum; inconclusive = response in the unintended direction; inactive = score below 0.9.

Assay [1] is described as follows: Tanguay_ZF_120hpf_BRAI_legacy: (Legacy) Oregon State University Tanguay Lab 120 Hour Post-fertilization zebrafish Assay for Brain Malformation (AID 2283641). The essentials:
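Binary brightfield scoring of brain malformation at 120 hpf in Tropical 5D larvae held under static exposure at 28C (0.64% v/v DMSO), non-mortality endpoints skipped if dead. Positive control: 5uM trimethyltin chloride; fit versus DMSO.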

Assay [2] is described as follows: Tanguay_ZF_120hpf_SOMI_legacy: (Legacy) Oregon State University Tanguay Lab 120 Hour Post-fertilization zebrafish Assay for Somite Malformation (AID 2283647). The essentials:
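Binary somite-defect scoring at 120 hpf, omitted for embryos that died, in wild-type (Tropical 5D) zebrafish with chorion removed by pronase at 4 hpf; static exposure began 6 hpf, single embryos per well, 28C, 0.64% DMSO; fitted positive versus DMSO.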

Assay [3] is described as follows: Tanguay_ZF_120hpf_PFIN_legacy: (Legacy) Oregon State University Tanguay Lab 120 Hour Post-fertilization zebrafish Assay for Pectoral Fin Malformation (AID 2283648).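 Note: each larva judged yes or no for fin defect by brightfield with dead larvae skipped.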 The essentials:
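Binary pectoral fin malformation call at 120 hpf by brightfield microscopy; 5D wild-type zebrafish, chorion removed at 4 hpf, one embryo per well from 6 hpf, static exposure at 28C; DMSO (0.64% final) as baseline.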

A short description of assay [4]: Tanguay_ZF_120hpf_CFIN_legacy: (Legacy) Oregon State University Tanguay Lab 120 Hour Post-fertilization zebrafish Assay for Caudal Fin Malformation (AID 2283649). The essentials: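 Binary brightfield scoring of caudal fin defects at 120 hpf after static, light-shielded exposure at 28C from 6 hpf. Tropical 5D embryos, chorion removed with pronase at 4 hpf, final DMSO 0.64%.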

Assay [5] in a line: Tanguay_ZF_120hpf_PIG_legacy: (Legacy) Oregon State University Tanguay Lab 120 Hour Post-fertilization zebrafish Assay for Pigmentation Malformation (AID 2283650). The method, boiled down: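 Brightfield scoring of pigmentation malformation at 120 hpf, recorded as binary present/absent per larva. Exposure: dechorionated 5D wild-type embryos, one per well, static from 6 hpf at 28C, final DMSO 0.64% (vol/vol). Dead embryos not scored.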

Assay [6] is described as follows: Tanguay_ZF_120hpf_SWIM_legacy: (Legacy) Oregon State University Tanguay Lab 120 Hour Post-fertilization zebrafish Assay for Swim Bladder Malformation (AID 2283654).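 Note: swim bladder malformation in each larva scored yes or no under brightfield.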 The essentials:
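Tropical 5D embryos dechorionated at 4 hpf; 1 embryo/well from 6 hpf; static, sealed, dark exposure at 28C until 120 hpf; final DMSO 0.64%; 5uM trimethyltin chloride positive control; swim bladder defect recorded yes/no; dead embryos not scored.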

The nature of assay [7]: Tanguay_ZF_120hpf_NC_legacy: (Legacy) Oregon State University Tanguay Lab 120 Hour Post-fertilization zebrafish Assay for Notochord and Tail Malformation (AID 2283656). The method, boiled down:
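Binary scoring of notochord distortion by brightfield microscopy; embryos dying were not scored. Wild-type Tropical 5D embryos, chorion removed, exposed singly and statically from 6 to 120 hpf, 28C, sealed, 0.64% DMSO.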

Read-out in assay [8]: Broad substrate specificity ATP-binding cassette transporter ABCG2 (Homo sapiens) (UniProt Q9UNQ0)
Description: CLD_ABCG2_6hr: CellzDirect (CLD) Gene Expression Assay for ABC Transporter (ABCG2) at 6 hours (AID 2283660). The essentials:
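ABCG2 mRNA induction measured by qNPA chemiluminescence in human primary hepatocyte cultures, 6 h post-dose. Chemicals tested at several concentrations against a 0.2% DMSO vehicle; positive-direction fit relative to DMSO.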

Read-out in assay [9]: organic anion transporter (SLCO1B1), SLCO1B1 (gene 10599)
Description: CLD_SLCO1B1_6hr: CellzDirect (CLD) Gene Expression Assay for organic anion transporter (SLCO1B1) at 6 hours (AID 2283668).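 Note: active means mRNA induction above DMSO baseline.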 The essentials:
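SLCO1B1 mRNA induction measured 6 h after dosing by quantitative nuclease protection with chemiluminescent read-out, in human primary hepatocyte cultures given chemicals at several concentrations (vehicle 0.2% DMSO). Increase over DMSO baseline fitted; morphology-based cytotoxicity annotated yes/no.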

The nature of assay [10]: Tanguay_ZF_120hpf_CIRC_legacy: (Legacy) Oregon State University Tanguay Lab 120 Hour Post-fertilization zebrafish Assay for Circulatory Malformation (AID 2283651). The method, boiled down: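 Binary circulatory malformation call at 120 hpf by brightfield imaging of zebrafish larvae; chorion removed at 4 hpf, static exposure from 6 hpf in sealed dark plates at 28C, final DMSO 0.64%; non-mortality endpoints skipped if embryo died.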

Read-out in assay [11]: sulfotransferase (SULT2A), SULT2A1 (gene 6822)
Description: CLD_SULT2A_6hr: CellzDirect (CLD) Gene Expression Assay for sulfotransferase (SULT2A) at 6 hours (AID 2283669).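 Note: hits raise transcript level above the DMSO vehicle baseline.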 The essentials: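 Measured 6 h after dosing, SULT2A1 mRNA in human hepatocyte lysates was quantified by S1 nuclease protection with chemiluminescent detection. Increases fitted against 0.2% DMSO vehicle baseline; phase-contrast cytotoxicity recorded yes/no.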

The nature of assay [12]: Tanguay_ZF_120hpf_TRUN_legacy: (Legacy) Oregon State University Tanguay Lab 120 Hour Post-fertilization zebrafish Assay for Truncated Body (AID 2283655). The method, boiled down: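 Binary presence/absence of truncated body is recorded at 120 hpf by brightfield, with non-mortality endpoints skipped after death. Exposure is static from 6 hpf in sealed dark plates at 28C, using dechorionated wild-type zebrafish, 0.64% DMSO.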

Read-out in assay [13]: xenobiotic metabolism (CYP1A1), CYP1A1 (gene 1543)
Description: CLD_CYP1A1_6hr: CellzDirect (CLD) Gene Expression Assay for xenobiotic metabolism (CYP1A1) at 6 hours (AID 2283661). The essentials:
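Read-out 6 h post-dose: qNPA chemiluminescent quantitation of transcript induction against 0.2% DMSO. Cells were cultured primary human hepatocytes from two separate donor preparations; phase-contrast morphology annotated apparent cytotoxicity.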

Assay [14] relates to Thyroperoxidase (TPO), gene 54314. Description: CCTE_Simmons_AUR_rTPO: CCTE's Amplex UltraRed Assay for Thyroperoxidase (TPO) Inhibition, Simmons Lab (AID 2283662).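 Note: potency for loss of signal meaning inhibition of peroxidase activity.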 The method, boiled down:
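Endpoint is decreased Amplex UltraRed fluorescence after a 30-min, 37C reaction of rat thyroid microsomes with 300 uM H2O2. Eight test concentrations (5 nM–87.5 uM final) in 0.5% DMSO, three biological replicates each.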

Read-out in assay [15]: solute carrier (SLC22A6), SLC22A6 (gene 9356)
Description: LTEA_HepaRG_SLC22A6: Life Technologies and Expression Analysis (LTEA) Assay for solute carrier (SLC22A6) using HepaRG (AID 2283653; active = hit-call score of the fitted dose curve at least 0.9, where 1 is the maximum; inactive = score below 0.9). The following applies: mRNA level, 48 h; actives raise or lower the signal. The method, boiled down: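 SLC22A6 transcript was measured by TaqMan qRT-PCR, normalized to three housekeeping genes, after 48 h duplicate exposure of HepaRG cells (100 uM top, half-log steps, 0.5% DMSO); bidirectional fit against vehicle.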

Read-out in assay [16]: solute carrier (SLC10A1), SLC10A1 (gene 6554)
Description: LTEA_HepaRG_SLC10A1: Life Technologies and Expression Analysis (LTEA) Assay for solute carrier (SLC10A1) using HepaRG (AID 2283657; active = hit-call score of the fitted dose curve at least 0.9, where 1 is the maximum; inactive = score below 0.9). The settings on record: mRNA level, 48 h; actives raise or lower the signal. The method, boiled down:
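HepaRG, 48 h exposure, 8-pt half-log curve from 100 uM in 0.5% DMSO, duplicates. Read-out: TaqMan qRT-PCR of SLC10A1 mRNA, normalized to three housekeeping genes. Gain/loss fit vs DMSO baseline.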

Read-out in assay [17]: matrix metalloproteinase-1 (MMP1), MMP1 (gene 4312)
Description: LTEA_HepaRG_MMP1: Life Technologies and Expression Analysis (LTEA) Assay for matrix metalloproteinase-1 (MMP1) using HepaRG (AID 2283658; active = hit-call score of the fitted dose curve at least 0.9, where 1 is the maximum; inactive = score below 0.9). The settings on record: mRNA level, 48 h; actives raise or lower the signal. The essentials:
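qRT-PCR (TaqMan, Fluidigm arrays) of MMP1 transcript, normalized against three housekeeping genes and fitted in both directions relative to 0.5% DMSO vehicle. Human HepaRG cultures received duplicate 48 h exposures across 8 points, highest 100 uM with half-log steps.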

Sequence of Broad substrate specificity ATP-binding cassette transporter ABCG2 (Homo sapiens) (Q9UNQ0 whole entry, looked up): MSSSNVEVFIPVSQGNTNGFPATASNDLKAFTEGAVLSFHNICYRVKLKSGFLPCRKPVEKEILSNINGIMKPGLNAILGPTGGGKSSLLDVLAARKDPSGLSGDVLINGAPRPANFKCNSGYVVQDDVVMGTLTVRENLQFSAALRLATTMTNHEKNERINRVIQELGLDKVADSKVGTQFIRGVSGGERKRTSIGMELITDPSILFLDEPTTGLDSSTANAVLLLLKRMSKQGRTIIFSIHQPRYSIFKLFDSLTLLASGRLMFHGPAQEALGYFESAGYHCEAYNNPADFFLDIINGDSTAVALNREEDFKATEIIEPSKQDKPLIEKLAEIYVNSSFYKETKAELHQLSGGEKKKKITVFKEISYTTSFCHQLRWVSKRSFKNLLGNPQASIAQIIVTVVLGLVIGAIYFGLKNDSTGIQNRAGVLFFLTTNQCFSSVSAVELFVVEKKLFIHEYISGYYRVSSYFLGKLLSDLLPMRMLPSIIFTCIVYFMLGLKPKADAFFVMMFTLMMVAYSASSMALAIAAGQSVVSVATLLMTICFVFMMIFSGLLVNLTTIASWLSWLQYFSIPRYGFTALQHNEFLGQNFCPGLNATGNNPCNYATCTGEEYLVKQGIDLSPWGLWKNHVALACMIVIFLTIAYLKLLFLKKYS

A word on the AC50: it is the concentration at which the activity in the assay is half-maximal. For the molecule `c1ccc(Nc2ccccc2)cc1`, in assay [1], the AC50 is 10.2 µM (active). Also, the call in assay [2], in assay [3], in assay [4], in [5], in assay [6] and in assay [7] was inactive. Moreover, the molecule was called inactive in assay [8] and in [9].
As for `CCCOC(=O)NCCCN(C)C`, the molecule was classed as inactive in [1], in [2], in assay [3], in assay [4], in [5] and in assay [10]. In addition, the molecule was classed as inactive in [6], in [7], in assay [8] and in [11].
For the molecule `CCN(CC)C(=O)c1cccc(C)c1`, the molecule was called inactive in assay [1], in [2], in [3], in assay [4], in assay [5] and in assay [10]. The molecule was called inactive in [6], in assay [12], in assay [7], in [8], in [9] and in assay [11].
As to `O=C(O)C1(C(=O)Nc2ccc(Cl)cc2Cl)CC1`, the outcome in assay [1], in assay [2], in assay [3], in assay [4], in assay [5] and in [10] was inactive. Also, the result in assay [6], in [12], in assay [7], in assay [8], in assay [13] and in assay [11] was inactive.
Take `CCCCCOC(=O)COc1cc(N2C(=O)C3=C(CCCC3)C2=O)c(F)cc1Cl`: the result in assay [1], in assay [2], in assay [3], in assay [4], in [5] and in assay [10] was inactive. Besides, the molecule was classed as inactive in [6], in assay [12], in assay [7], in [8] and in [11].
For `CC1(C)C(C=C(Cl)Cl)C1C(=O)OCc1cccc(Oc2ccccc2)c1` (stereo not drawn), the outcome in assay [1], in assay [2], in [3], in [4], in assay [6] and in [12] was inactive. The result in assay [7], in assay [8], in [9] and in [11] was inactive.
For `COc1c(Cl)ccc(Cl)c1C(=O)O`, the molecule was called inactive in [1], in assay [2], in assay [3], in assay [4], in assay [5] and in [10]. For the same molecule, the molecule was called inactive in assay [12], in assay [7], in assay [9] and in assay [11].
On to `CSC(=O)c1cccc2nnsc12`, for which the result in assay [1], in [2], in assay [3], in assay [4], in assay [5] and in assay [10] was inactive. Further, the molecule was called inactive in assay [6], in [12], in assay [7] and in [11]. Moreover, the AC50 in assay [14] was 0.303 µM (active).
As to `CCSC(=O)N(CC(C)C)CC(C)C`, the call in assay [1], in [2], in assay [3], in assay [4], in [5] and in assay [6] was inactive. In addition, the molecule was classed as inactive in assay [12], in [7], in [8], in assay [9] and in assay [11].
On to `CC(=O)[C@H]1CC[C@H]2[C@@H]3CCC4=CC(=O)CC[C@]4(C)[C@H]3CC[C@]12C`, for which the molecule was classed as inactive in assay [1], in [2], in [3], in [4], in assay [5] and in assay [10]. The molecule was called inactive in assay [6] and in [12].
With `CN(C)C(=O)Nc1ccc(Cl)c(Cl)c1`, the outcome in assay [1], in assay [2], in [3], in assay [4], in assay [5] and in [10] was inactive. Also, the molecule was called inactive in assay [15], in assay [6], in assay [7], in assay [17] and in assay [11]. Also, the AC50 in assay [16] was 52.8 µM (active); in assay [14], 36.6 µM (active).
Consider `N#CSCSc1nc2ccccc2s1`, for which the molecule was called inactive in [1], in assay [2], in [3], in assay [4], in assay [5] and in [10]. Moreover, the result in [15], in [6], in assay [12], in assay [7], in assay [17] and in [8] was inactive. In assay [11], the outcome was inactive. The results for the AC50 in [16] and in assay [14] were 83.6 µM (active) and 2.57 µM (active), respectively.
On to `CC(C)(C)[C@@H](O)[C@@H](Cc1ccc(Cl)cc1)n1cncn1`, for which the outcome in assay [1], in assay [2], in [3], in [4], in assay [5] and in assay [10] was inactive. Also, the result in assay [6], in assay [12], in [7], in [8] and in [11] was inactive.
